Outcome and AC50 data for 40 molecules are collected here from PubChem BioAssay (EPA / NIEHS).

The structures appear in SMILES notation. The source made the active and inactive calls. How the source made its calls: active means hit-call score of the fitted dose curve at least 0.9, where 1 is the maximum; inactive means score below 0.9.

The target of this experiment is Transcriptional activator Myb (Homo sapiens) (UniProt P10242). The experiment can be described thus: ATG_Myb_CIS: Attagene CIS-FACTORIAL HepG2 Assay for human Myeloblastosis (Myb) Proto-Oncogene Transcription Factor (AID 2282986). Particulars: HepG2 Attagene CIS-FACTORIAL Myb reporter transcription; actives raise or lower the signal. As for the experimental part: ATG_CIS is a cell-based, multiplexed-readout assay that uses HepG2, a human liver cell line, with measurements taken at 24 hours after chemical dosing in a 24-well plate.ATG_Myb_CIS is one of 52 assay component(s) measured or calculated from the ATG_CIS assay. It is designed to make measurements of mRNA induction, a form of inducible reporter, as detected with fluorescence intensity signals by Reverse transcription polymerase chain reaction (RT-PCR) and Capillary electrophoresis technology.Data from the assay component ATG_Myb_CIS was analyzed into 1 assay endpoint. This assay endpoint, ATG_Myb_CIS, was analyzed with bidirectional fitting relative to DMSO as the negative control and baseline of activity. Using a type of inducible reporter, measures of mRNA for gain or loss-of-signal activity can be used to understand the reporter gene at the transcription factor-level as they relate to the gene MYB. Furthermore, this assay endpoint can be referred to as a primary readout, because this assay has produced multiple assay endpoints where this one serves a reporter gene function. To generalize the intended target to other relatable targets, this assay endpoint is annotated to the dna binding intended target family, where the subfamily is MYB proteins.
Chain of Transcriptional activator Myb (Homo sapiens) (P10242 whole entry, looked up): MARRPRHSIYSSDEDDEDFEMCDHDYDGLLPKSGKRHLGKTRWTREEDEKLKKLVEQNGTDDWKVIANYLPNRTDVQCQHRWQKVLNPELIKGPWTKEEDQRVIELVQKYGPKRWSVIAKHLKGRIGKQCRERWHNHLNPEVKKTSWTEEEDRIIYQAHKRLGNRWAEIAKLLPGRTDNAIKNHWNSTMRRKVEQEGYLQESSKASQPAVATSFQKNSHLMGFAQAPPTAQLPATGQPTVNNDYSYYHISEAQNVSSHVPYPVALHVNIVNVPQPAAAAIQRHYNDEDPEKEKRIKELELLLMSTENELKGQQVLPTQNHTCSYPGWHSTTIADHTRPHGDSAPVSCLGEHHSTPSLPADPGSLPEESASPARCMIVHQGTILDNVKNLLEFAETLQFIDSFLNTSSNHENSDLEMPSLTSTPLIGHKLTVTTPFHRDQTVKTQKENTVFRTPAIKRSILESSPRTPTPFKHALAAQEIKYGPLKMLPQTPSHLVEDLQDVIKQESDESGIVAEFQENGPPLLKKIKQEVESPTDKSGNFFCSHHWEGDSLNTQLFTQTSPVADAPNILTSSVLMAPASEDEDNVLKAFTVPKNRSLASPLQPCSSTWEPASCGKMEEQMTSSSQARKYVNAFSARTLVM
Human liver HepG2 cells are transiently transfected with multiple reporter transcription units (MRTUs) in 6-well plates using FuGene 6 reagent (Roche; 3 ml FuGene/1 mg DNA). The MRTU constructs are regulated by a cis-regulating element (promoter). […] A major difference between the CIS and TRANS system is that in CIS activities of endogenous TFs are measured, whereas the TRANS assay evaluates changes in activities of exogenous, chimeric NR-Gal4 proteins. […] At the end of 24 hour incubation, total RNA was isolated using TriZol reagent (Invitrogen). The isolated RNA is then reverse-transcribed using oligo(dT) primer and Mo-MLV reverse transcriptase (Invitrogen) with DNAse I (Ambion) treatment for 30 min. The one-tenth of the produced cDNA was amplified by PCR using Taq DNA polymerase (Invitrogen) and two reporter sequence-specific primers. The PCR products were fluorescently labeled by primer extension with 6-arboxyfluorescein (6-FAM) 5'-labeled reporter sequence-specific primer (2 min at 95 C, 20 s at 68 C and 10 min at 72 C) and these products were digested with 5U of HpaI (New England Biolabs) for 2h at 37 C. The fragments were purified using Qiaquick PCR columns (Qiagen), analyzed on an ABI 3130xL genetic analyzer (Applied Biosystems) with peak positions identified by using a set of X-rhodamine (ROX)-labeled MapMarker1000 molecular weight standards (BioVentures). The raw capillary electrophoresis data was processed using Attagraph software (Attagene).
On to `Nc1cnn(-c2ccccc2)c(=O)c1Cl`, for which the call was inactive.

`CCCCOCN(C(=O)CCl)c1c(CC)cccc1CC`: the molecule was classed as inactive.

Take `C=CCOC(=O)C(C)(C)OC(=O)c1cc(-n2c(=O)cc(C(F)(F)F)n(C)c2=O)ccc1Cl`: the molecule was classed as inactive.

For the molecule `CCCN(CC)CC1COC2(CCC(C(C)(C)C)CC2)O1` (stereo not given), the molecule was called inactive.

For `CCNC(=O)NC(=O)C(C#N)=NOC`, the result was inactive.

Regarding `CC(C)Nc1nc(Cl)nc(NC(C)C)n1`, the call was inactive.

Turning to `CC(C)N1C(=O)c2ccccc2NS1(=O)=O`, the outcome was inactive.

Regarding `CCN(CC)C(=O)C(C)Oc1cccc2ccccc12` (stereo not given), the outcome was inactive.

For `O=c1n(Cl)c(=O)n(Cl)c(=O)n1Cl`, the molecule was classed as inactive.

`COCC(=O)N(c1c(C)cccc1C)C(C)C(=O)OC` (stereo not given): the outcome was inactive.

Turning to `CC1(C)C(C=C(Cl)Cl)C1C(=O)OC(C#N)c1cccc(Oc2ccccc2)c1` (stereo not given), the outcome was inactive.

Take `COCc1cnc(C2=NC(C)(C(C)C)C(=O)N2)c(C(=O)O)c1` (stereo not given): the result was inactive.

Turning to `O=C(Nc1ccccc1-c1ccc(Cl)cc1)c1cccnc1Cl`, the outcome was inactive.

For the molecule `CS(=O)(=O)c1cc(C(F)(F)F)ccc1C(=O)c1cnoc1C1CC1`, the outcome was inactive.

In the case of `CC1(C)CON(Cc2ccccc2Cl)C1=O`, the molecule was classed as inactive.

As to `COC(=O)N(C(=O)N1CO[C@@]2(C(=O)OC)Cc3cc(Cl)ccc3C2=N1)c1ccc(OC(F)(F)F)cc1`, the result was inactive.

Consider `CCOC(=O)C(C)OC(=O)c1cc(Oc2ccc(C(F)(F)F)cc2Cl)ccc1[N+](=O)[O-]` (stereo not given), for which the molecule was called inactive.

With `CC1(C)C(C(=O)OC(C#N)c2cccc(Oc3ccccc3)c2)C1(C)C` (stereo not given), the result was inactive.

As to `Cc1cc(C)nc(Nc2ccccc2)n1`, the outcome was inactive.

Regarding `COP(=S)(OC)Oc1ccc([N+](=O)[O-])c(C)c1`, the call was inactive.

On to `Cc1ccc(N=CN(C)C=Nc2ccc(C)cc2C)c(C)c1`, for which the call was inactive.

On to `CCOc1cc(C(C)(C)C)ccc1C1COC(c2c(F)cccc2F)=N1` (stereo not given), for which the outcome was inactive.

Regarding `COc1ccc(-c2ccccc2)cc1NNC(=O)OC(C)C`, the call was inactive.

As for `N#CN=C1SCCN1Cc1ccc(Cl)nc1`, the result was inactive.

`CCOP(=O)(OCC)Oc1nc(Cl)c(Cl)cc1Cl`: the molecule was called inactive.

With `O=P(O)(O)CCCl`, the molecule was called inactive.

As to `Cc1nc(N(C)C)nc(OC(=O)N(C)C)c1C`, the result was inactive.

With `COC(=O)NC(=S)Nc1ccccc1NC(=S)NC(=O)OC`, the call was inactive.

For the molecule `CCOP(=S)(OCC)Oc1nc(Cl)n(C(C)C)n1`, the result was inactive.

By AC50 is commonly meant the concentration at which the activity in the assay is half-maximal. Turning to `CCOc1nc(F)cc2nc(S(=O)(=O)Nc3c(Cl)cccc3Cl)nn12`, the AC50 was 22.9 nM (active).

For the molecule `CCOc1nc(C(Cl)(Cl)Cl)ns1`, the outcome was inactive.

As to `C=C(C)CN(CC)c1c([N+](=O)[O-])cc(C(F)(F)F)cc1[N+](=O)[O-]`, the call was inactive.

Turning to `Nc1c(Cl)c(Cl)nc(C(=O)O)c1Cl`, the call was inactive.

For the molecule `COC(=O)NS(=O)(=O)c1ccc(N)cc1`, the molecule was called inactive.

Turning to `CC(C)C1(C)N=C(c2ncccc2C(=O)O)NC1=O` (stereo not given), the call was inactive.

Take `CCCCC(O)(Cn1cncn1)c1ccc(Cl)cc1Cl` (stereo not given): the call was inactive.

In the case of `CCCCC(C#N)(Cn1cncn1)c1ccc(Cl)cc1` (stereo not given), the call was inactive.

Consider `O=C1C2CC=CCC2C(=O)N1SC(Cl)(Cl)Cl` (stereo not given), for which the result was inactive.

Take `CNC(=O)Oc1cccc2ccccc12`: the molecule was classed as inactive.

Regarding `CCSC(=O)N1CCCCCC1`, the outcome was inactive.
